High-throughput results: PubChem, The Scripps Research Institute Molecular Screening Center
AHR act – activates the human aryl hydrocarbon receptor | hit rate 2.5% among 320,000 | activation, % at 5 µM | AHR-responsive luciferase reporter cells, luminescence | AID 2796; in the data active = activation above about 47%
DAX1 inh-1 – inhibits human nuclear receptor DAX1; HEK293 Gal4-DAX1 luciferase reporter, luminescence; inhibition, % at 6.75 µM; AID 504766; hit rate 0.99% among 340,000; P51843;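 active = inhibition above the mean over all tested compounds plus 3 SD, cut at about 4.2% in these data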;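 also: inhibition shows as a rise in luminescence from relieved DAX1 repression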
Target sequence (P51843 207-470 limits assumed): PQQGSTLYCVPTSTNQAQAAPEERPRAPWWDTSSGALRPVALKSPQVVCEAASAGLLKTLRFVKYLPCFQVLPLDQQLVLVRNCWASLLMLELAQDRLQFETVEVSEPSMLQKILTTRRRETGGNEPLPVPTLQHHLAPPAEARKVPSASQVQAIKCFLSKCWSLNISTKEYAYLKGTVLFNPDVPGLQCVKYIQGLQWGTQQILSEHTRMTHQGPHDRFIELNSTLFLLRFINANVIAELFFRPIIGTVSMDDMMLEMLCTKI
hcDAF-12 act – activators of H. contortus DAF-12 nuclear receptor; HEK293 hcDAF-12 lit1-tk-luc reporter, luminescence; 0% DMSO, 100% Δ7-dafachronic acid; activation, % at 6.8 µM; hit rate 1.4% among 370,000; AID 652067;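 active = activation above the mean of all tested compounds plus 3 SD, cut at about 5.5% in these data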
hgDAF12 agonist – activates the H. glycines DAF-12 receptor ligand-binding domain; HEK293 GAL4-hgDAF12 UAS-luciferase reporter, agonist luminescence; normalized to butyrate control; activation, % at 6.8 µM; hit rate 1.8% among 370,000; AID 687014;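 active = activation above a cutoff set at the mean of all screened compounds plus 3 SD, cut at about 10% in these data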
ssDAF12 agonist – activates DAF-12 receptor from parasite S. stercoralis; HEK293 ssDAF-12/GRIP1 lit1-tk-luc reporter, luminescence; % of 3 µM dafachronic acid response; AID 652126; hit rate 1% among 370,000; activation, % at 6.8 µM;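 active = activation above the mean over all tested compounds plus 3 SD, cut at about 0.9% in these data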
DAX1 inh-2 – blocks DAX1 repression of SF-1 activated StAR promoter; hit rate 1.1% among 370,000; HEK293T StAR-luciferase reporter, SF-1/DAX-1 repression relief; inhibition, % at 6.8 µM; AID 652010;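 active = inhibition above the mean over all tested compounds plus 3 SD, cut at about 3.6% in these data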;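 also: higher inhibition means more luminescence from relief of DAX-1 repression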
A number is an active result; . = inactive; / = no result given. A selection: hits, their analogues and other compounds. The true share with any hit is near 5.7%.

SMILES	AHR act	DAX1 inh-1	hcDAF-12 act	hgDAF12 agonist	ssDAF12 agonist	DAX1 inh-2
O=C(c1ccc([N+](=O)[O-])cc1)N1CCSC1c1ccccc1Cl (stereo not drawn)	.	.	.	.	.	.
CCOC(=O)C(=CN=C(N)Nc1nc2ccccc2o1)C(=O)OCC	63	.	.	.	.	.
Nn1c(SCC(=O)NCCC2=CCCCC2)nnc1C1CCCCC1	.	.	.	.	.	.
CC1CN(C(=O)C(C)OC(=O)c2ccc3ncsc3c2)CC(C)O1 (stereo not drawn)	.	.	.	.	.	.
Brc1ccc(-c2csc(-c3c[nH]c4ccccc34)n2)cc1	78	.	.	.	.	.
CCOc1ncccc1C(=O)NNC(=O)c1ccccc1-n1cccc1	61	.	.	.	.	.
CCOc1ccccc1-c1nnc(SCC(=O)NC2CC2)n1CC	.	.	.	.	1.1	.
CC(C)C(NC(=O)CN1C(=O)c2ccccc2S1(=O)=O)C(C)C	.	5.0	.	.	.	.
CCOc1nc(-c2ccccc2)c2cc(Br)ccc2n1	.	.	.	.	.	.
Oc1ccc(/C=N/NC(=S)NC2CC3CCC2C3)cc1 (stereo not drawn)	.	.	.	.	.	.
Fc1ccc(/C=N/N2CCN(Cc3ccccc3)CC2)cc1	.	.	.	.	.	.
COc1ccc(NC(=O)c2cccc3ccccc23)cc1	52	.	.	11	.	.
Cc1ccc(C)c(NC(=S)Nc2ncccc2C)c1	.	.	.	12	.	.
COc1ccccc1CC(=O)Nc1cc2oc3ccccc3c2cc1OC	.	.	.	.	.	.
O=C(Nc1ccccc1)Nc1cccn(Cc2c(F)cccc2Cl)c1=O	.	.	.	11	.	.
NC(=S)N/N=C/c1ccc(-c2ccc(SC(F)F)cc2)o1	53.2	.	.	.	.	.
COc1ccccc1Cc1c(-c2cccc(Br)c2)nc2ccc(C)cn12	/	/	.	12	1.2	.
COC(=O)c1cccc(NC(=O)c2cc3ccccc3o2)c1	.	.	.	12	.	.
Cc1ccc(S(=O)(=O)N2CCN(C(=O)c3c(C)nn(-c4ccccc4)c3Cl)CC2)cc1	.	.	.	.	.	.
C/C(=N\Nc1ccc(Cl)c(C(=O)O)c1)c1cccs1	.	.	.	.	.	.
CCc1c(C(=O)NNC(=S)Nc2ccc(S(=O)(=O)Nc3ncccn3)cc2)csc1C	.	.	.	.	.	4.0
COc1ccccc1C(=O)NCCC(=O)Nc1ccc(C)cn1	.	.	5.7	.	.	.
Cc1ccc(NC(=O)Nc2cccs2)cc1	.	.	.	11	.	.
CCOc1ccc(Br)cc1C(=O)N/N=C/c1cccnc1	67	.	.	.	.	.
Cc1cc(/C=C(/C#N)c2nc3ccccc3[nH]2)c(C)n1-c1cccc([N+](=O)[O-])c1	.	.	.	.	.	.
SMILES	AHR act	DAX1 inh-1	hcDAF-12 act	hgDAF12 agonist	ssDAF12 agonist	DAX1 inh-2
COCCN(C(=O)c1ccc(-c2ccc(Cl)cc2)o1)c1c(N)n(Cc2ccccc2)c(=O)[nH]c1=O	.	.	.	.	.	.
COc1ccc(C(=O)N/N=C/c2ccc(SC)cc2)cc1	.	.	.	11	.	.
CC(C)[C@H](N)C(=O)N[C@H]1CCC2C3CC=C4C[C@@H](O)CC[C@]4(C)C3CC[C@@]21C (stereo partly drawn)	/	.	.	.	.	.
COC(=O)[C@H]1C[C@@H]1[C@H](N)c1ccccc1	.	.	.	.	.	.
COc1ccc(-c2cc(-c3ccc(Cl)cc3)n[nH]2)c(O)c1	.	5.4	.	11	.	.
O=C1NC(=Nc2ccccc2)S/C1=C\c1cccs1	72	.	.	.	1.4	.
O=C(N/N=C/C=C\c1ccco1)c1cccs1	.	/	.	.	1.3	.
Oc1cc(-c2ccc(N3CCCCC3)nc2)cc2cccnc12	.	5.6	/	/	/	/
C=CCOc1ccc(CNc2ccc(NC(=O)CCC)cc2)cc1OCC	.	4.5	.	.	.	.
Cc1ccc2oc(C(=O)N(C)Cc3ccon3)c(C)c2c1	.	.	6.5	.	.	.
O=C(Cn1c(=O)[nH]c2ccccc2c1=O)Nc1ccc2c(c1)OCO2	.	.	.	.	.	.
CCOC(=O)COc1ccccc1C1Nc2ccccc2C(=O)N1c1cccc(Cl)c1 (stereo not drawn)	.	.	.	12	.	.
CCOC(=O)CNC(=O)COc1coc(CN2CCN(c3ccc(F)cc3)CC2)cc1=O	.	.	.	.	.	.
Cc1cc(C(=O)NNC(C)Cc2ccccc2)no1 (stereo not drawn)	/	4.3	.	.	.	.
COc1ccc(OC)c(N(CC(=O)Nc2ccccc2F)S(=O)(=O)c2ccccc2)c1	.	.	.	.	.	.
Fc1ccc2cc(-c3ccsc3)ncc2c1	51	.	.	.	.	.
COc1cccc(NC(=O)c2c(F)cccc2F)c1	.	.	.	.	.	.
O=[N+]([O-])c1ccccc1N/N=C\c1ccccc1Cl	.	.	.	.	.	.
CCn1nc(NC(=O)c2ccccc2)c2cc3cccc(C)c3nc21	.	.	.	.	.	.
CCOc1ccc(N(CC(=O)NC2CCCCC2)C(=O)CCC(=O)Nc2nc(C)cs2)cc1	.	.	.	.	.	.
CCN1C(=O)C2C(c3ccc(O)c(OC)c3)NC(C)(C(=O)OC)C2C1=O (stereo not drawn)	.	.	.	.	.	.
N#Cc1c(NC(=S)NC(=O)c2ccccc2)sc2c1CCC2	.	.	.	.	.	.
FC(F)(F)Oc1ccc(Cn2ccc3ccc(-c4ccc5ccn(Cc6ccc(OC(F)(F)F)cc6)c5c4)cc32)cc1	/	/	.	.	.	.
Nc1n[nH]c(-c2ccc(Br)cc2)c1Cl	62	.	.	.	.	.
CCn1c(CNC(=O)Cc2ccc(OC)cc2)n[nH]c1=S	.	.	.	.	.	4.1
CCOC(=O)C(Cc1ccccc1)NC(=O)CCc1c(C)nc2nc(C)nn2c1C (stereo not drawn)	.	.	.	.	.	.
CC1(C)CC(=O)N(Cc2ccccc2)C(=O)C1	.	4.5	.	.	.	.
COc1ccc(-c2csc(N3C(=O)C4C5c6ccccc6C(c6ccccc65)[C@@H]4C3=O)n2)cc1 (stereo partly drawn)	.	.	.	.	.	.
